# Measurements reported in article PMC11574364.
# Tests used:
# Assay in all cases: protein domain microarray probed with biotinylated miRNA; Domain array: 20 mM Tris-HCl pH 7.4, 200 mM KCl, 0.2 mM EDTA, 0.05% NP40, 2 ug/ul heparin, overnight 4 C. ORF array: PBS pH 7.0 with RNase inhibitor, 100 ng RNA; high values mean tight binding
# Conditions in all cases: ssRNA
# DAZL = target: T1, DAZL (Homo sapiens, UniProt Q92904)
# T1 sequence: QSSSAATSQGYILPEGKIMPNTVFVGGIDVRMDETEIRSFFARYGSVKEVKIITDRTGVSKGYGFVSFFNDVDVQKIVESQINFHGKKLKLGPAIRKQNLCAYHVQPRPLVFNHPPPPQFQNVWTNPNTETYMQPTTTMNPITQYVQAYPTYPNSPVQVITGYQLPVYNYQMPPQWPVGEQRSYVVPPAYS
# NOL8 = target: T2, NOL8 (Homo sapiens, UniProt Q76FK4)
# T2 sequence: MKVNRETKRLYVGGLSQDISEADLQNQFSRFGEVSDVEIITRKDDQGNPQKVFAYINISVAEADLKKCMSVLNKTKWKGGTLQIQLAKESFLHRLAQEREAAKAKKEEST
# hnRNP-A0 = target: T3, hnRNP-A0 (Homo sapiens, UniProt Q13151)
# T3 sequence: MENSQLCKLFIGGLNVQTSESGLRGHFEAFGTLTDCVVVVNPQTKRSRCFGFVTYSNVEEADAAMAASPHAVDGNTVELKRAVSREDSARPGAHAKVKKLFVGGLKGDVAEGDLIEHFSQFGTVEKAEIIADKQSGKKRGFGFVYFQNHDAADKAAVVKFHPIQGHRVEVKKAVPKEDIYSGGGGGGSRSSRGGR
# NeuN = target: T4, NeuN (Homo sapiens, UniProt A6NFN3)
# T4 sequence: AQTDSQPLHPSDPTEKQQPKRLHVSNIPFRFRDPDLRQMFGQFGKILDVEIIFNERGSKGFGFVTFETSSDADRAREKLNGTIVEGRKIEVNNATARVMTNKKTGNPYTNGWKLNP
# hnRNP-2H9 = target: T5, hnRNP-2H9 (Homo sapiens, UniProt P31942)
# T5 sequence: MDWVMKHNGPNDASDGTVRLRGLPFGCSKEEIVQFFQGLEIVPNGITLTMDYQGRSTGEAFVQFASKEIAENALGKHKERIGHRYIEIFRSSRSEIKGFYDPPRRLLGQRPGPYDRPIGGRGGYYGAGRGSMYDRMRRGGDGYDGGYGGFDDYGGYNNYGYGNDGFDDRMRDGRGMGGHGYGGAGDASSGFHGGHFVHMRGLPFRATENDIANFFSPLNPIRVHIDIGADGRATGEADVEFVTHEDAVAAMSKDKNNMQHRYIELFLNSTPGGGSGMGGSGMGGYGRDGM
# CPEB4 = target: T6, CPEB4 (Homo sapiens, UniProt Q17RY0)
# T6 sequence: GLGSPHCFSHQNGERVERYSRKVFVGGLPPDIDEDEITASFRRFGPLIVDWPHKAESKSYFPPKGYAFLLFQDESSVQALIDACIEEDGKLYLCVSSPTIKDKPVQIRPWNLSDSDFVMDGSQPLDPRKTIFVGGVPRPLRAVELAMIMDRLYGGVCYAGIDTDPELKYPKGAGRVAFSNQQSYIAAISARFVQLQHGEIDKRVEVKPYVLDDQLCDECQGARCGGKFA
# CELF5(3) = CELF5(3) (Homo sapiens, UniProt Q8N6W0)
# CPEB1 = CPEB1 (Homo sapiens, UniProt Q9BZB8)
# MYEF2(3) = target: T7, MYEF2(3) (Homo sapiens, UniProt Q9P2K5)
# T7 sequence: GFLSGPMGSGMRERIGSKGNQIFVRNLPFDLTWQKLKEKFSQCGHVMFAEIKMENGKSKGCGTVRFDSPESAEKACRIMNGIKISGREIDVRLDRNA
# CstF-64T = target: T8, CstF-64T (Homo sapiens, UniProt Q9H0L4)
# T8 sequence: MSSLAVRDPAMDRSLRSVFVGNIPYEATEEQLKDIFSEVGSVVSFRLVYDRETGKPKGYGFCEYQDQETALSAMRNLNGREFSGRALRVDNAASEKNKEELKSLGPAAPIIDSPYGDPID
# Musashi-1 = Musashi-1 (Homo sapiens, UniProt O43347)
# FIR = FIR (Homo sapiens, UniProt Q9UHX1)
# HNRNPCP5 = HNRNPCP5 (Homo sapiens, UniProt B2RXH8)
# hnRNP-F = target: T9, hnRNP-F (Homo sapiens, UniProt P52597)
# T9 sequence: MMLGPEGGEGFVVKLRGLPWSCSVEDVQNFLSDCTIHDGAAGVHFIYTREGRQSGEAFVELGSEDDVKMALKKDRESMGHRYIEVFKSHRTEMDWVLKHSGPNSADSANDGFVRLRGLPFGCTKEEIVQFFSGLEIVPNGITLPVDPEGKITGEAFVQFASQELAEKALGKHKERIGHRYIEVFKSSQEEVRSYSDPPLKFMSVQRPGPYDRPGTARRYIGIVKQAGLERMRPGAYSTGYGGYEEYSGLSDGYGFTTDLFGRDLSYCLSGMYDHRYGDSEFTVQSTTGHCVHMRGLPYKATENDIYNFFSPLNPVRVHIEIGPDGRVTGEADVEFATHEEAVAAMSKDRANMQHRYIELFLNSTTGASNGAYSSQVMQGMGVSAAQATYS
# IGF2BP1 = IGF2BP1 (Homo sapiens, UniProt Q9NZI8)
# GRSF1 = target: T10, GRSF1 (Homo sapiens, UniProt Q12849)
# T10 sequence: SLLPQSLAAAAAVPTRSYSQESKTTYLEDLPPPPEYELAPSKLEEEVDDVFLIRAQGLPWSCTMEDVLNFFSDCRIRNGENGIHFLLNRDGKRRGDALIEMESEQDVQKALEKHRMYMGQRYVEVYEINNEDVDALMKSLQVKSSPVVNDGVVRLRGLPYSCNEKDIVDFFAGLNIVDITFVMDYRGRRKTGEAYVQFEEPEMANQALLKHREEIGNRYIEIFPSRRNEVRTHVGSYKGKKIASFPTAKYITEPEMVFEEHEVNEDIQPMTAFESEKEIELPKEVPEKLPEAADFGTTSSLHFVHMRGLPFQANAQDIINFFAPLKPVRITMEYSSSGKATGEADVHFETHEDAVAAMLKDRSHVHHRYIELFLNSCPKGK
# hnRNP-I(3-4) = hnRNP-I(3-4) (Homo sapiens, UniProt P26599)
# ENOX2 = target: T11, ENOX2 (Homo sapiens, UniProt Q16206)
# T11 sequence: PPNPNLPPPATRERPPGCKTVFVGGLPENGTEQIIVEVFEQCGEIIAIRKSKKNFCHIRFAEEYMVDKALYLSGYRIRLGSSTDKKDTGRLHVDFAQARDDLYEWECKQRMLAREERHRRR
# TAT-SF1 = target: T12, TAT-SF1 (Homo sapiens, UniProt O43719)
# T12 sequence: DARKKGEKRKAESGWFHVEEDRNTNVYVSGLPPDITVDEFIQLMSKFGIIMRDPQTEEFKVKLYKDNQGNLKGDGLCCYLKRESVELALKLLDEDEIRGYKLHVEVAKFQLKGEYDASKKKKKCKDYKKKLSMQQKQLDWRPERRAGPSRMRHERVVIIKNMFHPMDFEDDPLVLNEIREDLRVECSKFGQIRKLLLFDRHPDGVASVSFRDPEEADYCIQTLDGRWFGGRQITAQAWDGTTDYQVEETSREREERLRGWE
# AKAP1 = target: T13, AKAP1 (Homo sapiens, UniProt Q92667)
# T13 sequence: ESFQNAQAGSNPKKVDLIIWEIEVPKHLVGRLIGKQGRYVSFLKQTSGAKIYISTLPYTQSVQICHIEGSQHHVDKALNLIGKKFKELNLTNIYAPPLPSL
# Chain of hnRNP-I(3-4) (P26599 346-557): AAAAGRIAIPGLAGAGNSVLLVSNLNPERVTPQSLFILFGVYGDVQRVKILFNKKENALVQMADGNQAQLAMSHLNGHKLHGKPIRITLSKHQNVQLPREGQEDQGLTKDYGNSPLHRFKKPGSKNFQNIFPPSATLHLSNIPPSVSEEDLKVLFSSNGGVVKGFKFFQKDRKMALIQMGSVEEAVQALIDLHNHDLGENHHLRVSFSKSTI
# Chain of IGF2BP1 (Q9NZI8 1-176): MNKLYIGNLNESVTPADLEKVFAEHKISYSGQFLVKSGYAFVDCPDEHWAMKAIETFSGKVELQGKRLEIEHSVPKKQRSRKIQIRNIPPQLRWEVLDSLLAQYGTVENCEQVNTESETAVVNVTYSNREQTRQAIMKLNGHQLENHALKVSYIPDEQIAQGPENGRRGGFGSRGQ
# Chain of HNRNPCP5 (B2RXH8 1-110): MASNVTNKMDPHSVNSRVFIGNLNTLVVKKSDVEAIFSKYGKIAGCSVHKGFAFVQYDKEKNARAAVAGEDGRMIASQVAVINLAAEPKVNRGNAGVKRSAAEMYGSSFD
# Chain of Musashi-1 (O43347 1-203): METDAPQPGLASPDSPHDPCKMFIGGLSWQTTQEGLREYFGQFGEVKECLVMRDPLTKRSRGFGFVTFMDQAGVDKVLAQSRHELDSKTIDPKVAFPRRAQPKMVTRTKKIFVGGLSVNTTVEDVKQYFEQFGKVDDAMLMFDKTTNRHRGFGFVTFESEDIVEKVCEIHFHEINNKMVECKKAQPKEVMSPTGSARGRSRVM
# Chain of CPEB1 (Q9BZB8 290-531): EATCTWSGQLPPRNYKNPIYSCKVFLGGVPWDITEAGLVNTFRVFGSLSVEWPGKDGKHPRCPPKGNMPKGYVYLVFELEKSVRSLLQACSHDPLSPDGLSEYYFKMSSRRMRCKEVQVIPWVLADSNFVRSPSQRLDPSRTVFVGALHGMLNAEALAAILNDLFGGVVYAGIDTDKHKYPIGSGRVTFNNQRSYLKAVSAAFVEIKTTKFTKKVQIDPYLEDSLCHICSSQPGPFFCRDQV
# Chain of FIR (Q9UHX1 110-559): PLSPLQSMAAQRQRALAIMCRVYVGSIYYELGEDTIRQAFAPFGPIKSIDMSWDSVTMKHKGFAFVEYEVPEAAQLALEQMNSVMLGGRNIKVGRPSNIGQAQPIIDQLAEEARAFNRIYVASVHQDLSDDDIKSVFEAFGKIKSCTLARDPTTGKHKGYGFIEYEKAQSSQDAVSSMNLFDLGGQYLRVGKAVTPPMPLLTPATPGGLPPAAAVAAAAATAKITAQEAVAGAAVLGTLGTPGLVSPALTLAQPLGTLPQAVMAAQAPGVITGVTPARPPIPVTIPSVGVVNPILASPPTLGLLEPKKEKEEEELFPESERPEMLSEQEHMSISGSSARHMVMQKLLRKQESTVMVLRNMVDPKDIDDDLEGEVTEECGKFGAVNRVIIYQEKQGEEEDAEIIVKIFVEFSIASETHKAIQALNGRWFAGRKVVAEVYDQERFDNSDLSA
# Chain of CELF5(3) (Q8N6W0 376-485): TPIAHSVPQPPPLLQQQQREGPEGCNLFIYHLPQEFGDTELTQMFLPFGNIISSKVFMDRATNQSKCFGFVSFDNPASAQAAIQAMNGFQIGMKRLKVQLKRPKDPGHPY
Sequence,binding signal (DAZL) [fluorescence intensity],binding signal (NOL8) [fluorescence intensity],binding signal (hnRNP-A0) [fluorescence intensity],binding signal (NeuN) [fluorescence intensity],binding signal (hnRNP-2H9) [fluorescence intensity],binding signal (CPEB4) [fluorescence intensity],binding signal (CELF5(3)) [fluorescence intensity],binding signal (CPEB1) [fluorescence intensity],binding signal (MYEF2(3)) [fluorescence intensity],binding signal (CstF-64T) [fluorescence intensity],binding signal (Musashi-1) [fluorescence intensity],binding signal (FIR) [fluorescence intensity],binding signal (HNRNPCP5) [fluorescence intensity],binding signal (hnRNP-F) [fluorescence intensity],binding signal (IGF2BP1) [fluorescence intensity],binding signal (GRSF1) [fluorescence intensity],binding signal (hnRNP-I(3-4)) [fluorescence intensity],binding signal (ENOX2) [fluorescence intensity],binding signal (TAT-SF1) [fluorescence intensity],binding signal (AKAP1) [fluorescence intensity]
UGAGGUAGUAGGUUGUAUAGUU,94.2 ± 11,20.3 ± 2.97,1310 ± 111,866 ± 44.2,151 ± 11.1,82.4 ± 7.2,450 ± 137,110 ± 9.17,190.1 ± 1.74,387 ± 8.85,1480 ± 17,717 ± 15,24.6 ± 1.06,624 ± 22.5,26.3 ± 0.771,1790 ± 23.3,323 ± 28.7,20.7 ± 2.55,33.2 ± 1.48,–
UGAGGUAGUAGGUUGUGUGGUU,433 ± 5.39,66.3 ± 9.47,2115 ± 15,1967 ± 2.72,443 ± 62,290 ± 49.8,1040 ± 35.6,462.1 ± 2.31,635 ± 16.7,1870 ± 24.6,1830 ± 23.3,1610 ± 121,93.8 ± 2.53,1210 ± 41.5,47.9 ± 7.33,2120 ± 63.5,945.75 ± 0.764,118 ± 1.51,184.1 ± 0.318,202 ± 12.1
AGAGGUAGUAGGUUGCAUAGUU,362 ± 63.4,33.7 ± 0.233,3219 ± 6.02,2786.2 ± 1.57,466 ± 9.64,130 ± 29.4,1050 ± 99.1,377 ± 32.4,578 ± 21.2,1930 ± 88,3624 ± 8.34,939 ± 116,48 ± 3.14,2388 ± 13.7,35.9 ± 7.28,4990 ± 87.4,786.56 ± 0.269,77.1 ± 15.4,125.2 ± 1.17,91.72 ± 0.827
